ChEMBL document CHEMBL3988442, “University of Dundee, Small-Polar-MMV Screening Library” (2021)

Legend:
[1] = target: T1, Aspartate--tRNA(Asp/Asn) ligase (Mycobacterium tuberculosis (strain ATCC 25618 / H37Rv)) (UniProt P9WFW3); experiment: Assay for Asp RNA synthetase-1 from Mycobacterium tuberculosis; type: functional; set-up: scale not given: direction of the effect not stated beside the values; settings: 30 µM; note: in the data most compounds retested in dose-response had high values
T1 sequence (whole entry): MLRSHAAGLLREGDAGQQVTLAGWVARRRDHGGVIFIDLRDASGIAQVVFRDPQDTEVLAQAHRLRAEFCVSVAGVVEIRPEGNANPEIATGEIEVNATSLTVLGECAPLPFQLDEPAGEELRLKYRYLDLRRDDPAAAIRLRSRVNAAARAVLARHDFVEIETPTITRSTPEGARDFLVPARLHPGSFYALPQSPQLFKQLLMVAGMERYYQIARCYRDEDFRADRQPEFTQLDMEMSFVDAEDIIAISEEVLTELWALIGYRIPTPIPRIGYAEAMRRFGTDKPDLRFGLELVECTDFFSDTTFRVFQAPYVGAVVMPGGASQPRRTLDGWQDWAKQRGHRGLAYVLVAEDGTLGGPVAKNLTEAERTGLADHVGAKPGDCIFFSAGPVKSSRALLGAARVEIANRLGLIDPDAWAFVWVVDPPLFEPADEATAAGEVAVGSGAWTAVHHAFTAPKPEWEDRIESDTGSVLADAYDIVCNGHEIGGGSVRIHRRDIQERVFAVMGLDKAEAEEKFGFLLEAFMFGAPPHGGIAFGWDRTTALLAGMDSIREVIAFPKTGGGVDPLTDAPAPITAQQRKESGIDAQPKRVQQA

[2] = target: Shiga toxin 2 (Escherichia coli O157:H7) (UniProt P09385+P09386); experiment: E. coli 0.157:H7 Shiga Toxin SOP - stx2 screening assay; type: functional; set-up: scale not given: direction of the effect not stated beside the values; settings: 30 µM

| SMILES | Percent Effect [1] [%] | Percent Effect [2] [%] |
| --- | --- | --- |
| COc1cccc(CN2CCCCCC2c2cccc(C)c2)c1O (stereo unspecified) | -0.481 | -68.7 |
| Cc1ccc(NC2CCN(C(=O)c3c(C)noc3C)CC2)nn1 | -3.12 | 7.22 |
| O=C(NCN1CCc2ccccc2C1)c1cnccn1 | 8.37 | -18.9 |
| Cc1ccc(C)c(-n2ccc3nc(N4CCCC4)ncc3c2=O)c1 | -4.04 | -36.3 |
| CCO[C@@H]1CC[C@H]2[C@H]1OCCN2C(=O)C1CCOCC1 | -5.84 | 8.02 |
| CN(C)c1ccc(C(=O)N2CCN(C(=O)N3CCCCC3)CC2)nn1 | -3.34 | -35 |
| CN(Cc1ncc[nH]1)CC(c1cccs1)N1CCOCC1 (stereo unspecified) | -3.41 | 4.34 |
| CCc1cc(C(=O)N2CCCC2c2nc(C)c(F)c(O)n2)on1 (stereo unspecified) | 2.22 | -57 |
| Cc1nc(C)n(C2CCCN(C(=O)CCc3ccncc3)C2)n1 (stereo unspecified) | -6.6 | 11.7 |
| COc1ccc(Cl)cc1NCC(=O)NCCNc1cnccn1 | -0.88 | 25.1 |
| Cc1cc(CN2CCc3nn(C(C)C)c(=O)cc3C2)no1 | -1.25 | 6.39 |
| c1ccc(OC2CCCC2)c(CNC2CCc3ncnn3C2)c1 (stereo unspecified) | -1.83 | 9.47 |
| Cn1cnnc1S(=O)(=O)C1CCN(S(=O)(=O)C2CC2)CC1 | -0.604 | -7.38 |
| NC(=O)c1ccc(NC(=O)CCN2CCCC(N3CCCC3)C2)cc1 (stereo unspecified) | -4.91 | 24.7 |
| Cc1cc(NC(=O)NCCc2cccs2)n(C)n1 | 1.39 | -38.4 |
| NC(=O)COc1ccc(CNCc2ccc(F)c(F)c2)cc1 | -1.73 | -31.1 |
| CCc1nc(CN2CCCC(N(C)Cc3cnc(C)s3)C2)no1 (stereo unspecified) | -0.259 | 4.86 |
| O=C(Cn1cc(-c2ccccc2)ncc1=O)Nc1nnc[nH]1 | -0.342 | 6.34 |
